The source of these data is PubChem BioAssay.

Molecules are shown by their SMILES. Calls of active or inactive are those of the source.

Test [1] relates to PRMT1 (protein arginine N-methyltransferase 1). The test is described as follows: PRMT1 binders on small-molecule microarrays, primary screen, biochemical, small-molecule microarray, 635 nm fluorescence (AID 1088).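 Also: binding of Prmt1 protein to compounds spotted on small-molecule microarray slides.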 Conditions: small-molecule microarray binding, higher = more signal.
Test [2] can be described thus: yeast growth modulation, basal conditions, primary screen, YJM789 clinical isolate, OD600, 24 h (AID 1089).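 Also: growth of clinical yeast isolate S. cerevisiae YJM 789 seeded 1000 cells per well; test concentration not given here.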 Conditions: S. cerevisiae YJM789 growth, higher = more signal, called active from +8 up or from −8 down.
The nature of test [3]: fission yeast growth modulation, primary screen, strain 972, OD600, 24 h, no modulator (AID 1090).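 Also: basal condition with compound alone and no growth modifier present; test concentration not given here.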 Conditions: S. pombe 972 growth, higher = more signal, called active from +8 up or from −8 down.
A short description of test [4]: S. cerevisiae growth modulation with rapamycin, primary screen, strain BY4716, OD600, 96 h (AID 1091). Also: test concentration not given here. The following applies: higher = more signal, called active from +8 up or from −8 down.
Test [5] deals with Torsin-1A-interacting protein 2 (Homo sapiens) (UniProt Q8NFQ8). Put plainly: LULL1 binders on small-molecule microarray, primary screen, cell lysate, human LULL1 lysate, 635/667 nm fluorescence (AID 1092).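 Also: probe is lysate of COS7 cells overexpressing human LULL1; score merges per-feature 667 nm fluorescence with signal-to-noise.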 The following applies: hLULL1 lysate binding, 635 nm fluorescence, higher = more signal.
Torsin-1A-interacting protein 2 (Homo sapiens), sequence (Q8NFQ8 whole entry, looked up): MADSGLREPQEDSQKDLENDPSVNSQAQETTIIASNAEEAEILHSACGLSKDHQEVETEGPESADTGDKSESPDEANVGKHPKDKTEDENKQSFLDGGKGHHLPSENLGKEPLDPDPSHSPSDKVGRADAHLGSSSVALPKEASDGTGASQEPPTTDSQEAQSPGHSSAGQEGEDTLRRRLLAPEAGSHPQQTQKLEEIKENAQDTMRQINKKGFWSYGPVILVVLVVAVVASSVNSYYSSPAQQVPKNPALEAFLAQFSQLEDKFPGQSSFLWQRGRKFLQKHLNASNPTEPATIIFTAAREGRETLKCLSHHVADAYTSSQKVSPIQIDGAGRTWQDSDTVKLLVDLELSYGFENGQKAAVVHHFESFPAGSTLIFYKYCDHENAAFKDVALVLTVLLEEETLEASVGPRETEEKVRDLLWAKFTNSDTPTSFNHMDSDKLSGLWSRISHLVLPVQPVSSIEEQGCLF
The nature of test [6]: E. coli growth modulation, two-sided OD650, primary screen, E. coli filamentation project, strain DRC41, 24 h (AID 1093).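 Also: MC1000 strain lacking acrAB efflux and sulA so SOS filamentation is blocked; test concentration not given here.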 The following applies: OD650, 24 h, higher = more signal, called active from +8 up or from −8 down.
Test [7] is described as follows: small-molecule microarray binders of probe aLefty2, primary screen, biochemical, biotinylated probe, 635/667 nm fluorescence (AID 1094).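 Also: score merges spot fluorescence near 667 nm with spot signal-to-noise ratio.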 Conditions: higher = more signal.
Test [8] deals with Noggin (protein binding on small-molecule microarray). Put plainly: Noggin binders on small-molecule microarray, primary screen, biochemical, 635/667 nm fluorescence (AID 1095).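 Also: score merges 667 nm feature fluorescence with signal to noise over triplicate slides.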 The following applies: 635 nm fluorescence, higher = more signal.
Test [9] addresses Neurogenic locus notch homolog protein 3 (Homo sapiens) (UniProt Q9UM47). Put plainly: NOTCH3 binders on small-molecule microarray, primary screen, biochemical, 635/667 nm fluorescence (AID 1096). Conditions: NOTCH3 binding, 635 nm fluorescence, higher = more signal.
The nature of test [10]: small-molecule microarray binders of probe aEGFR, primary screen, biochemical, biotinylated probe, 635/667 nm fluorescence (AID 1097).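 Also: probe is a biotinylated anti-EGFR antibody binding compounds printed on slides; score combines fluorescence near 667 nm and signal to noise of each spot.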 Conditions: higher = more signal.

Neurogenic locus notch homolog protein 3 (Homo sapiens), sequence (Q9UM47 whole entry, looked up): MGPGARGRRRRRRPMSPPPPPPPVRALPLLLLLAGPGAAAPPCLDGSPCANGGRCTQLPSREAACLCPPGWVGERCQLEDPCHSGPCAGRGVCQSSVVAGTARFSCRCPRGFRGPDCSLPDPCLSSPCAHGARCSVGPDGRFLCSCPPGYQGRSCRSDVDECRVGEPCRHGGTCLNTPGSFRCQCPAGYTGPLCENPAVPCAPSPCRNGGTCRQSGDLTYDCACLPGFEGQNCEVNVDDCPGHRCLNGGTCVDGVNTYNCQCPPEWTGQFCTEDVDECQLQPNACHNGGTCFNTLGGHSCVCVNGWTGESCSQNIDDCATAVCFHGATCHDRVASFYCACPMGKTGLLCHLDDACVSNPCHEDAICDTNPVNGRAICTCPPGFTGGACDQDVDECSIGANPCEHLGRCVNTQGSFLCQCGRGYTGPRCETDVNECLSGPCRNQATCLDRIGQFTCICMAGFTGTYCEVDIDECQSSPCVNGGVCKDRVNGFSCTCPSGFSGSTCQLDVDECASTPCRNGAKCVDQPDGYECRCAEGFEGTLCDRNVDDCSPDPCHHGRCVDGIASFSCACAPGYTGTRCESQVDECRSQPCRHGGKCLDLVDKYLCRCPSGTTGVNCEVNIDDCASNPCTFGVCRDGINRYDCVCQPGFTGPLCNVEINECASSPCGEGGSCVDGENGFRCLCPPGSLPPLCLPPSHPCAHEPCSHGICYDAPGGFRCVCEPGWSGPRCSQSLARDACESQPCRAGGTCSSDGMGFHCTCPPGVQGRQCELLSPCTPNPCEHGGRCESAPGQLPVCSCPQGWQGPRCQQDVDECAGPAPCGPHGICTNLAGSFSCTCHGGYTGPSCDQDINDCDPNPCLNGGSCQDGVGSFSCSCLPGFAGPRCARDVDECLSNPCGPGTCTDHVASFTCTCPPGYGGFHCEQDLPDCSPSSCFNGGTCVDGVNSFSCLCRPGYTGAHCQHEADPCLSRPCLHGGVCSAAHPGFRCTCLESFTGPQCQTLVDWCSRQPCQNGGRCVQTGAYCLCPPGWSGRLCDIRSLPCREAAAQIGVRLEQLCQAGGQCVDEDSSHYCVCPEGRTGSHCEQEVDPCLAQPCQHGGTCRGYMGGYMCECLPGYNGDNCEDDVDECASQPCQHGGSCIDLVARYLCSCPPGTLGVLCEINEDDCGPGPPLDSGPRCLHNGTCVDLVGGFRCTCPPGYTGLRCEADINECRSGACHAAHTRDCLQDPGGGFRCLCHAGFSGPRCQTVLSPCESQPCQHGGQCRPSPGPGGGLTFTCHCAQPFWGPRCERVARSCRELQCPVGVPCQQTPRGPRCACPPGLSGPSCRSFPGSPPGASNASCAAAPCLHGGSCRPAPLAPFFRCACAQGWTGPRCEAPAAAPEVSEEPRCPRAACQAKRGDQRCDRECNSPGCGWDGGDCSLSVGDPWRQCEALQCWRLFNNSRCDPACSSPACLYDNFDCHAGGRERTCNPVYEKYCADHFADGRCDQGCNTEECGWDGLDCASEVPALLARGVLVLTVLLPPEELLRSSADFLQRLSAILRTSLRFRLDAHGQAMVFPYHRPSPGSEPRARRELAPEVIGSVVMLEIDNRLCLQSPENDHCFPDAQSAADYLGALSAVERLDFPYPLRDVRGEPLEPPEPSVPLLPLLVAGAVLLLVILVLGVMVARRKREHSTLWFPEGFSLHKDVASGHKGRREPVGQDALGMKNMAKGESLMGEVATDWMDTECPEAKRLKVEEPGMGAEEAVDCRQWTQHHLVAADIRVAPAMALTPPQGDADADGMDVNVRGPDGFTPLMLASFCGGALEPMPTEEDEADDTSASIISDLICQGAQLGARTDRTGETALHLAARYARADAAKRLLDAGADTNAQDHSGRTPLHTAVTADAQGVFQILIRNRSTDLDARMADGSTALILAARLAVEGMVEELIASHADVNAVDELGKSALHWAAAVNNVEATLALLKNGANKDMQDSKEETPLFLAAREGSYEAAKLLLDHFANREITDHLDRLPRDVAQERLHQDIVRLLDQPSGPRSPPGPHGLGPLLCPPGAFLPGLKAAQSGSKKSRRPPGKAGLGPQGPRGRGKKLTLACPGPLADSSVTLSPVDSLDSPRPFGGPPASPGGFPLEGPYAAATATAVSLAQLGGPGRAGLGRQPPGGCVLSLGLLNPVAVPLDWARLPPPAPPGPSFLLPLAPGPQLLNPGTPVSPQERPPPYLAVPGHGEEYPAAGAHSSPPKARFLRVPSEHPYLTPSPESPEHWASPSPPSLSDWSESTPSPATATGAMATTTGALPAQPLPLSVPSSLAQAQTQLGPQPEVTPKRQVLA

Turning to `CN1C(=O)C2C=CC(C(O)c3ccc(F)cc3)N(NC(=O)OC(C)(C)C)C2C1=O` (stereo not given), the composite z-score is 0.219 in test [1]; 3.28 in test [5]; -0.0154 in test [7]; -0.205 in test [8]; 0.816 in test [9]; -0.0531 in test [10]. Also, the z-score was 1.19 (inactive) in [2], 2.11 (inactive) in test [3], 1.71 (inactive) in test [4] and -1.31 (inactive) in test [6].

Regarding `CCOC(=O)C[C@H]1[C@H](OC(=O)c2ccc(-c3ccccc3)cc2)[C@@H](NC(=O)CC(C)C)c2cc(OCCCO)ccc2N1C(=O)c1ccccc1`, the composite z-score in test [1] was 0.468; in [5], 1.49; in test [7], -0.107; in [8], 0.49; in test [9] it was 0.952; in test [10], 0.048. Further, the z-score in test [2] is 0.72 (inactive); in test [3] it was 1.4 (inactive); in [4] it was 1.38 (inactive); in [6] it was -0.513 (inactive).

For `O=C1O[C@H](c2ccccc2)[C@H](c2ccccc2)N2[C@H]1[C@@H](C(=O)N1CCCCCCC1)[C@]1(C(=O)Nc3ccc(C#CC4(O)CCCCCC4)cc31)[C@H]2c1ccccc1OCCO`, the composite z-score is 1.54 in test [1]; 5.1 in test [5]; 1.91 in test [7]; 2.38 in test [8]; 1.03 in test [9]; 1.51 in test [10]. Besides, the z-score is 1.56 (inactive) in test [2], 0.462 (inactive) in test [3], 3.41 (inactive) in test [4] and 1.04 (inactive) in test [6].

With `COCCOC(=O)N1C(=O)[C@@]2(c3cc(C#CCCO)ccc31)[C@H](c1ccccc1OCCO)N1[C@H](c3ccccc3)[C@H](c3ccccc3)OC(=O)[C@H]1[C@@H]2C(=O)N1CCCCCCC1`, the composite z-score in test [1] came out at 1.54; in test [5], 3.57; in test [7], 1.39; in test [8] it was 1.86; in test [9], 1.05; in test [10], 0.837. Besides, the z-score in test [2] is 1.76 (inactive); in [3], 0.11 (inactive); in test [4], 2.88 (inactive); in test [6], 1.06 (inactive).

Turning to `CN(C)C(=O)[C@@]1(CCC(=O)OC(C)(C)C)N=C(c2ccc(OCCCO)cc2)O[C@H]1c1ccccc1CN=[N+]=[N-]`, the composite z-score in test [1] is 1.51; in [5] it was 3.83; in [7] it was 0.047; in test [8], 0.968; in [9] it was 0.599; in [10], -0.0238. Also, the z-score was -0.142 (inactive) in test [2], 0.245 (inactive) in test [3], -1.11 (inactive) in test [4] and 0.488 (inactive) in [6].

`COc1ccc(C(O)C2C=CC3C(=O)N(c4ccccc4)C(=O)C3N2Nc2ccccc2)cc1` (stereo not given): the composite z-score in [1] was 1.53; in [5], 3.6; in test [7], 0.191; in test [8], 0.505; in [9], 1.05; in test [10], -0.0382. The z-score in test [2] was 0.219 (inactive); in test [3], -0.24 (inactive); in test [4] it was 0.211 (inactive); in test [6], -0.701 (inactive).

On to `Cc1ccc(F)cc1S(=O)(=O)N[C@@H]1CCN(Cc2cccc3[nH]ccc23)C1`, for which the composite z-score is 0.317 in test [1]; -0.466 in [5]; -0.0728 in test [7]; 0.586 in test [8]; 0.56 in test [9]; 0.137 in test [10]. Further, the z-score in [2] was 0.84 (inactive); in [3], -1.02 (inactive); in test [4], -0.639 (inactive); in test [6] it was -0.833 (inactive).

For `COCCOC(=O)N1C(=O)[C@@]2(c3cc(C#CC4(O)CCCCCC4)ccc31)[C@H](C(=O)N1CCN(c3ncccn3)CC1)[C@H]1C(=O)O[C@H](c3ccccc3)[C@H](c3ccccc3)N1[C@@H]2c1ccccc1OCCO`, the composite z-score in test [1] is 1.2; in test [5] it was 1.79; in [7], -0.0795; in test [8] it was 1.04; in test [9], 1.08; in test [10] it was 0.0436. For the same molecule, the z-score in test [2] was 2.56 (inactive); in test [3], 2.26 (inactive); in test [4] it was 7.55 (inactive); in test [6], -0.267 (inactive).

For the molecule `[N-]=[N+]=NCc1ccccc1[C@H]1OC(c2ccc(OCCCO)cc2)=N[C@@]1(CCS(=O)(=O)c1ccccc1)C(=O)NCc1ccccc1`, the composite z-score came to 1.55 in test [1]; 3.11 in test [5]; 0.455 in test [7]; 0.605 in test [8]; 1.13 in [9]; 0.706 in test [10]. The z-score in test [2] is 1.47 (inactive); in test [3], 0.431 (inactive); in [4], 4.54 (inactive); in test [6] it was 1.28 (inactive).

`CC1(C)C(=O)C(c2ccccc2)=C2CN3C(=O)N(CCc4ccccc4)C(=O)C3(Cc3ccc(C(F)(F)F)cc3)C=C21` (stereo not given): the composite z-score was -0.362 in [1]; 2.65 in test [5]; 0.208 in [7]; -0.0717 in test [8]; 1.13 in [9]; 0.284 in [10]. The z-score was 1.32 (inactive) in [2], 2.01 (inactive) in test [3], 3.28 (inactive) in test [4] and -1.21 (inactive) in [6].

For the molecule `CS(=O)(=O)CCOC(=O)C1=CC(CCCO)=CC(C2CC2)N(Cc2cccc(OC(F)(F)F)c2)C=C1C(=O)OCCS(C)(=O)=O` (stereo not given), the composite z-score in test [1] is 0.757; in [5] it was 2.29; in [7], 0.203; in test [8], -0.0678; in test [9], 0.0213; in [10], -0.106. Also, the z-score is -0.725 (inactive) in [2], -2.34 (inactive) in test [3], -1.75 (inactive) in test [4] and -0.917 (inactive) in test [6].
